Assay outcomes from PubChem.
The sample as a whole holds a higher share of hits than the screen did.
FECH block – human FECH heme synthesis enzyme inhibition; P22830; purified FECH, Ni-mesoporphyrin absorbance 550 nm; calls only at 10 µM (by protocol); hit rate 3.3% among 20,000; AID 1671448;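 active means enzyme reaction rate more than 3 SD below the solvent-only control wells on the same plate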;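 further: lower slope than DMSO wells means FECH inhibition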
Target sequence (P22830 whole entry, looked up): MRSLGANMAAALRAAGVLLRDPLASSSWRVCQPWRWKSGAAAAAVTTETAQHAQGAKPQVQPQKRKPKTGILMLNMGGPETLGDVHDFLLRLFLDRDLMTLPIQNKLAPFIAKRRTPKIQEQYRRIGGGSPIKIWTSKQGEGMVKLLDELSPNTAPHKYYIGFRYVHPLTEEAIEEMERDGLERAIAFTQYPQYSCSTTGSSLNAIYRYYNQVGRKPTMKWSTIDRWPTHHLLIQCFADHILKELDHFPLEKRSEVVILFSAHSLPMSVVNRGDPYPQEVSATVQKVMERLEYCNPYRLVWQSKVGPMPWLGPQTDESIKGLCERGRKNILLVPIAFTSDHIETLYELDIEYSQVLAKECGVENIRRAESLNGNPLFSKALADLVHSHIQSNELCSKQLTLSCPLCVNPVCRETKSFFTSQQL
Numbers without * were called inactive; i = inactive; + = active, no number.

SMILES | FECH block
Cc1cccc(Cn2c(=O)c3cnc(-c4cccnc4)nc3n(C)c2=O)c1 | i
Cc1ccc(C2=CC(c3ccc(Cl)cc3)n3nc(NC(=O)CC(C)C)nc3N2)cc1 (stereo not given) | +
NS(=O)(=O)c1ccc(NC(=O)CN2C(=O)c3ccccc3S2(=O)=O)cc1 | i
Cc1cccc(CN2CCCN(CC(=O)Nc3ccc(F)cc3)S2(=O)=O)c1 | +
CCc1ccc(N2C(=O)N(Cc3cc(F)cc(F)c3)c3ccccc3S2(=O)=O)cc1 | +
O=c1cc(CNc2ccc(F)cc2)nc2nc(NCc3ccccc3)[nH]n12 | i
Cc1cc(N(C)C)nc(N2CCN(S(=O)(=O)c3ccc(C)c(C)c3)CC2)n1 | i
Cc1ccc(Cl)cc1NCc1cc(=O)n2[nH]c(NCc3ccc(F)cc3)nc2n1 | i
Cc1ccc(C)c(CN2CCCN(CC(=O)Nc3ccc(C)c(F)c3)S2(=O)=O)c1 | i
CC(C)(C)c1ccc(S(=O)(=O)NCc2nc3cccnc3n2C2CC2)cc1 | i
COc1ccc(Cl)cc1S(=O)(=O)Nc1cnc(N(C)C)c(C(=O)O)c1 | i
O=c1cc(CNc2ccc(F)cc2)nc2nc(NCc3ccc(F)cc3)[nH]n12 | i
Cc1cc(C)n2nc(CN(C(=O)C3CCCCC3)c3ccc(Cl)cc3)nc2n1 | +
CS(=O)(=O)Nc1ccc(-c2cccc3ccsc23)cn1 | i
COc1ccc(Nc2cc(C)nc(Nc3ccc(NC(=O)c4ccccc4OC)cc3)n2)cc1 | +
COc1cccc(NC(=O)N2CCC(n3cnc4cccnc43)CC2)c1 | +
COc1cc(OC)cc(C(=O)Nc2ccccc2Sc2c(C)c(C)nc3nc(-c4ccccc4)nn23)c1 | i
COC(=O)c1cc2n(n1)CCCN(Cc1cccnc1N1CCOCC1)C2 | i
COc1ccc(S(=O)(=O)NCc2nc3cccnc3n2C2CC2)cc1 | +
Cc1nc2ncnn2c(Sc2ccc(NS(=O)(=O)c3ccc(C(C)(C)C)cc3)cc2)c1C | i
Cc1ccc(S(=O)(=O)N2CCN(Cc3nc4cccnc4n3-c3ccccc3)CC2)c(C)c1 | i
CC(=O)Nc1ccc(-c2cnccc2C)cc1 | i
COc1ccc(OC)c(Nc2nc(N3CCCCC3)nc3c2cnn3-c2ccccc2)c1 | i
c1ccc(CCc2nc(CCc3ccc4c(c3)OCO4)n[nH]2)cc1 | i
CC(C)C(=O)Nc1nc2n(n1)C(c1ccccc1Cl)C=C(c1ccccc1)N2 (stereo not given) | i
SMILES | FECH block
Cc1nn(C)cc1-c1ccnc(NC[C@@H]2CCCO2)n1 | i
CCCc1cc(=O)n2[nH]c(CNc3ccc(C)c(Cl)c3)nc2n1 | +
CCCc1cc(N2CCCCC2C)n2nc(-c3cccnc3)nc2n1 (stereo not given) | i
CN1CCn2nc(C(=O)NCc3nc(-c4ccccc4)n[nH]3)cc2C1 | i
O=C(CC1CCS(=O)(=O)C1)N1CCC(CO)(Cc2ccccc2)CC1 (stereo not given) | i
COC(=O)CNS(=O)(=O)c1cc(N2C(=O)CCS2(=O)=O)ccc1OC | i
CCn1c(=O)n(Cc2ccncc2)c(=O)c2cnc(-c3ccc(OC)cc3)nc21 | +
CCc1ccc(NC(=O)N2CCN(CCn3c(C(F)(F)F)nc4cccnc43)CC2)cc1 | i
Cc1cccc(C(=O)N(Cc2nc3nc(C)cc(C)n3n2)c2ccccc2)c1 | +
C(=C\c1ccccc1)/CN1CCN(CCn2cncn2)CC1 | i
Cn1c(CCc2ccccc2NC(=O)C2CCCN(S(=O)(=O)N3CCCC3)C2)nc2ccccc21 (stereo not given) | i
CCc1nc(-c2c(-c3ccccc3)ncn2CC(O)c2cccnc2)c(C)[nH]1 (stereo not given) | i
C=C(C)COc1ccc(C(=O)NC(C)Cc2cnccn2)cc1 (stereo not given) | +
Cc1ccc(CN2CCCN(CC(=O)NCc3ccccc3Cl)S2(=O)=O)cc1 | +
CCOc1ccc(Nc2nc(NC3CCCC3)nc3c2cnn3-c2ccccc2)cc1 | i
CCCc1cc(=O)n2[nH]c(CNc3ccc(OCC)cc3)nc2n1 | i
O=C(CN1CCC(c2ccccc2C(=O)O)C1)NCc1ccccn1 (stereo not given) | i
COc1cc2c(=O)n(Cc3ccc(C(=O)NC4CC4)cc3)c(=O)n(CC(=O)NC(C)C)c2cc1OC | i
Cc1ccc(CN2CCCN(CC(=O)Nc3ccc(C)c(F)c3)S2(=O)=O)cc1 | i
COCc1cc(CN(C)c2cc(C(C)C)nc(C)n2)[nH]n1 | i
CC(C)c1ccc(NC(=O)CSc2ncc(S(=O)(=O)c3ccc(Br)s3)c(N)n2)cc1 | i
Cc1ccc(NC(=O)CN2CCN(Cc3ccccc3)S2(=O)=O)cc1 | i
CN1C(=O)c2ccccc2Sc2cc(-c3noc(C4CCC4)n3)ccc21 | i
COc1ccc(S(N)(=O)=O)cc1-c1noc(C)n1 | i
COc1ccc(S(=O)(=O)N2CCN(Cc3nc4cccnc4n3-c3cccc(F)c3)CC2)cc1 | i
SMILES | FECH block
Clc1ccccc1CCNc1ncnc2oc3c(c12)CCCC3 | +
Cc1cc(N(C)C)nc(Nc2ccc(NC(=O)c3cccc(C(F)(F)F)c3)cc2)n1 | i
Cc1cccc(CN2CCN(C(=O)CC3=CCNCC3)C(C)C2=O)c1 (stereo not given) | i
O=C1N(CCCc2ccccc2)CCCC1(O)CNC1CCC(O)CC1 (stereo not given) | i
COc1ccccc1NC(=O)Nc1nc(CC(=O)Nc2cccc(NC(C)=O)c2)cs1 | i
CC(C)CCC(=O)N1CCC2(CCCN(Cc3cnn(C)c3C3CC3)C2)C1 (stereo not given) | i
Cc1ccc(N(Cc2nc3nc(C)cc(C)n3n2)S(C)(=O)=O)cc1 | i
CSc1nc(NCc2ccc(Cl)cc2)c(C#N)c(-c2ccccc2)n1 | i
CCCc1cc(=O)n2[nH]c(CNc3ccc(Br)cc3)nc2n1 | +
Cc1ccc(N(Cc2nc3nc(C)cc(C)n3n2)C(=O)C2CCCCC2)cc1 | i
CCOc1ccccc1NCc1nc2nc3c(c(=O)n2[nH]1)CCC3 | i
CCc1ccc(S(=O)(=O)NCCn2c(-c3ccc(C)cc3)nc3cccnc32)cc1 | i
Cc1cc(NC(=O)c2ccc(Br)cc2)n(-c2ncnc3c2cnn3-c2ccccc2)n1 | i
Cn1c(=O)n(C)c2cc(CNC(=O)C(=O)c3ccco3)ccc21 | i
Cc1cc(C)c(CN2CCCN(Cc3ccc(Cl)cc3)S2(=O)=O)c(C)c1 | i
COC(=O)c1cccnc1N1CCC(CO)(Cc2cccc(C(F)(F)F)c2)CC1 | i
CN(C)CC(=O)Nc1ccc(C(=O)Nc2cnc3n2CCCC3)cc1 | i
Cn1cc(CN(Cc2ccc(CO)o2)C2CC2)cn1 | +
CC1c2cccn2CCN1C(=O)c1ccc(C#CC(C)(C)O)o1 (stereo not given) | i
CC(C)NC(=O)[C@@H]1C[C@H](N)CN1C(=O)c1cccc2c3c([nH]c12)CCCC3 | +
CC(=O)CN(c1nc2nc(C)cc(C)n2n1)S(=O)(=O)c1ccc(C)cc1 | i
CCCc1cc(Sc2ccc(NC(=O)Nc3ccc(OC)c(OC)c3)cc2)n2ncnc2n1 | i
Cc1sc2ccccc2c1-c1nccn1CCCn1ccnc1 | i
CC(C)(C)c1ccc(-c2nc3nc(CNc4ccccc4)cc(=O)n3[nH]2)cc1 | +
O=C(NCCc1nccc(-c2ccccc2)n1)c1cn(-c2ccccc2)nn1 | i
